From PubChem BioAssay (Tox21) come the findings set out here.

Where “and” joins values, the source holds several entries; their conditions need not be identical. Equal entries are not always repeated. Records with an inconclusive call do not appear. The source holds several records for some structures; these can differ, active in one and inactive in another. Calls of active or inactive are those of the source. Unless noted, the call rests on the fitted dose curve; in most records, active means well fitted curve in the direction sought with a large enough effect in the repeat runs; inconclusive means weak or mixed curves; inactive means no such curve, though single readings can be large; an effect the other way counts as inactive or inconclusive.

Assay [1] is described as follows: qHTS RealTime-Glo MT Cell Viability Assay in HEK293 cells - 0 hour (AID 1224880). Further: top concentration of the series differs between compounds; nearly all actives have a fitted effect of over 45% in size. The essentials:
(§1)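 Tox21 screen in HEK293 using RealTime-Glo MT chemistry, with cells and reagent co-dispensed. Luminescence proportional to viable cell number was captured at intervals during 40 h compound exposure at 37 C.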

Assay [2] is described as follows: A CellTox Green Cytotoxicity Assay to monitor cytotoxicity in HEK293 cells - 32 hour (AID 1224881). Further: nearly all actives have a fitted effect of over 40% in size. Further: potency means the concentration at half of the fitted maximal effect. The essentials: (§2)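 Seeding of HEK293 cells together with cytotoxicity dye preceded a 5 h incubation at 37 C/5% CO2. Test compounds in DMSO were then added and fluorescence monitored across 40 h.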
Assay [3] in a line: A CellTox Green Cytotoxicity Assay to monitor cytotoxicity in HepG2 cells - 0 hour (AID 1224882). Further: nearly all actives have a fitted effect of over 35% in size. The method in brief: (§3)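 Nonlytic assay: viable cells exclude the dye, so fluorescence scales with cell death. HepG2 at 600 cells/well, compounds added after 5 h, signal read across 40 h.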
Assay [4] in a line: A CellTox Green Cytotoxicity Assay to monitor cytotoxicity in HepG2 cells - 32 hour (AID 1224883). Further: nearly all actives have a fitted effect of over 50% in size. The method in brief:
as §3

The nature of assay [5]: A CellTox Green Cytotoxicity Assay to monitor cytotoxicity in HEK293 cells - 8 hour (AID 1224884). Further: nearly all actives have a fitted effect of over 35% in size. Further: potency means the concentration at half of the fitted maximal effect. The essentials:
as §2

The nature of assay [6]: qHTS RealTime-Glo MT Cell Viability Assay in HepG2 cells - 16 hour (AID 1224885). Further: nearly all actives have a fitted effect of over 50% in size. The essentials: (§4)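 Compound treatment began 5 h after plating HepG2 cells (600/well) with NanoLuc luciferase and prosubstrate. Plates stayed at 37 C for 40 h; luminescence was captured at six time points, 0 h through 40 h.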
Assay [7] can be described thus: qHTS RealTime-Glo MT Cell Viability Assay in HEK293 cells - 24 hour (AID 1224886). Further: top concentration of the series differs between compounds; nearly all actives have a fitted effect of over 50% in size. The essentials: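 Quantitative high-throughput screen of the Tox21 10K library in HEK293: cells and RealTime-Glo reagents plated together, compound added at 5 h, luminescence monitored through 40 h at 37 C.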
In general terms: In qHTS, concentration-response curves come from the screen itself.

Assay [8] is described as follows: qHTS RealTime-Glo MT Cell Viability Assay in HEK293 cells - 8 hour (AID 1224887). Further: top concentration of the series differs between compounds; nearly all actives have a fitted effect of over 50% in size. The essentials:
as §1

Assay [9] can be described thus: A CellTox Green Cytotoxicity Assay to monitor cytotoxicity in HEK293 cells - 16 hour (AID 1224888). Further: nearly all actives have a fitted effect of over 35% in size. The method in brief: as §2
Assay [10] in a line: qHTS RealTime-Glo MT Cell Viability Assay in HepG2 cells - 0 hour (AID 1224889). Further: nearly all actives have a fitted effect of over 50% in size. The method in brief: as §4
A short description of assay [11]: A CellTox Green Cytotoxicity Assay to monitor cytotoxicity in HepG2 cells - 8 hour (AID 1224890). Further: nearly all actives have a fitted effect of over 45% in size. The method in brief:
as §3

Assay [12] is described as follows: qHTS assay to identify small molecule antagonists of the estrogen receptor alpha (ER-alpha) signaling pathway using the BG1 cell line in the presence of 0.1 nM 17-beta-estradiol - cell viability counter screen (AID 1259241). Further: nearly all actives have a fitted effect of over 40% in size. The method in brief:
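CellTiter-Fluor read (30 min, 37C) on ER-alpha/ERE-luc VM7Luc4E2 cells; 22 hr compound treatment; agonist 0.1 nM E2 final; same-well multiplex.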

The nature of assay [13]: qHTS assay to identify small molecule antagonists of the androgen receptor (AR) signaling pathway using the MDA cell line in the presence of 0.5 nM R1881 - cell viability counter screen (AID 1259242). Further: nearly all actives have a fitted effect of over 45% in size. The method in brief:
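R1881 at 0.5 nM final stimulated MDA-kb2 cells during 16 hr compound treatment at 37C. Cytotoxicity read: CellTiter-Fluor fluorescence after 30 min.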

Assay [14] deals with Estrogen receptor (Homo sapiens) (UniProt P03372). Description: qHTS assay to identify small molecule antagonists of the estrogen receptor alpha (ER-alpha) signaling pathway using the BG1 cell line in the presence of 0.1 nM 17-beta-estradiol (AID 1259244). Further: nearly all actives have a fitted effect of over 50% in size. The method in brief: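 VM7Luc4E2; 4xERE-luciferase; 0.1 nM E2 final; 22 h co-incubation, 37C; ONE-Glo luminescence after 30 min at room temperature.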

The nature of assay [15]: qHTS assay to identify small molecule phospholipidosis (PLD) inducers (AID 1259344; active means well fitted curve in the direction sought with a large enough effect; an effect the other way counts as inactive or inconclusive). The method in brief:
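Quantitative HTS in HepG2: compound plus LipidTOX Red dye for 24 h, paraformaldehyde fixation with Hoechst 33342, widefield high-content imaging; amiodarone as positive and DMSO as negative control.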

The nature of assay [16]: qHTS assay to identify small molecule HDAC inhibitors (AID 1259364).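 Further: wild-type HCT-116 cells with endogenous class I/II HDAC activity; top concentration of the series differs between compounds; nearly all actives have a fitted effect of over 45% in size.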 The method in brief: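 Relative class I and II HDAC activity is taken from the luminogenic signal in HCT-116 cells, with compound exposure 2 hr and reagent development 30 min at room temperature.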
Assay [17] in a line: qHTS assay to identify small molecule HDAC inhibitors - cell viability counter screen (AID 1259365). The method in brief:
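To flag cytotoxic hits, 1,500 wild-type HCT-116 cells per well, plated the day before, receive test compounds for 2hr at 37 C before CellTiter-Glo reagent and a luminescence read.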

Assay [18] can be described thus: qHTS assay to identify small molecule agonists of the sonic hedgehog signaling (Shh) pathway - cell viability counter screen (AID 1259366). Further: nearly all actives have a fitted effect of over 50% in size. The essentials: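 Fluorescence from CellTiter-Fluor reports live cells in this counter screen. NIH/3T3-derived Gli1-Luc reporter cells receive test compounds for 24hr at 37C; reagent goes in at 23hr.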
Assay [19] in a line: qHTS assay to identify small molecule antagonists of the sonic hedgehog signaling (Shh) pathway - cell viability counter screen (AID 1259367). Further: nearly all actives have a fitted effect of over 55% in size. The method in brief:
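Seed 3T3 Gli1-Luc cells at 2,000 per well; incubate 4 hr; add compound in DMSO, then conditioned medium; incubate at 37C with 5% CO2; add CellTiter-Fluor after 23 hr; read fluorescence 1 hr later.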

Sequence of Estrogen receptor (Homo sapiens) (P03372 whole entry, looked up): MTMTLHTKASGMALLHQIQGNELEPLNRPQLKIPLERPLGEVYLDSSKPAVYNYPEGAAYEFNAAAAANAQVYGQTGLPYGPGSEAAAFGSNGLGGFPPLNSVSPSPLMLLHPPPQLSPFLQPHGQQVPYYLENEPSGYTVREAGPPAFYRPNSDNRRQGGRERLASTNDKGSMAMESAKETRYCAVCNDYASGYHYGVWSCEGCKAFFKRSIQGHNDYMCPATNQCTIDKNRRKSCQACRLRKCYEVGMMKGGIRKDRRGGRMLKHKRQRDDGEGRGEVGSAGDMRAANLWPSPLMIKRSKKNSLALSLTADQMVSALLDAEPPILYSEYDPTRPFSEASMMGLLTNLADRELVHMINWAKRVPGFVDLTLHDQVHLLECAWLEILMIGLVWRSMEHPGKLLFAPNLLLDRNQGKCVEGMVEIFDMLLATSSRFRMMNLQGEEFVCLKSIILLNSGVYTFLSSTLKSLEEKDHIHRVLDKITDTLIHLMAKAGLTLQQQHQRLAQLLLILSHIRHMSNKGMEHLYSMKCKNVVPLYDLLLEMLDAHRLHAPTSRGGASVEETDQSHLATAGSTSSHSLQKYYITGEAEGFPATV

With `O=C(O)Cc1ccccc1`, the result in assay [1], in assay [6], in assay [7], in assay [8], in assay [10] and in assay [12] was inactive. The outcome in [13] and in assay [17] was inactive. For the same molecule, the Potency result in [2], in assay [3], in [4], in assay [5], in [9] and in [11] was “inactive” in each case. Further, the Potency entry in assay [14], in assay [15], in assay [16], in [18] and in assay [19] was “inactive” each time.
On to `O=[N+]([O-])c1cc([As](=O)(O)O)ccc1O`, for which the call in [1], in assay [6], in [7], in [8], in assay [10] and in assay [12] was inactive. In assay [13], the outcome was inactive. The Potency entry in [2], in assay [3], in assay [4], in [5], in [9] and in assay [11] was “inactive” in each case. Besides, the Potency result in assay [14], in [15], in assay [16], in assay [18] and in assay [19] was “inactive” in each case.
As to `O=C(O)C(Br)Br`, the molecule was called inactive in assay [1], in [6], in assay [7], in assay [8], in [10] and in [12]. In assay [13], the result was inactive. The Potency entry in assay [2], in [3], in [4], in assay [5], in assay [9] and in assay [11] was “inactive” throughout. Besides, the Potency result in assay [14], in assay [16], in [18] and in assay [19] was “inactive” in each case.
On to `COc1nc(NC(C)C)nc(NC(C)C)n1`, for which the call in [1], in assay [6], in assay [7], in [8], in assay [10] and in assay [12] was inactive. The result in assay [13] and in assay [17] was inactive. Besides, the Potency entry in assay [2], in assay [3], in [4], in assay [5], in [9] and in [11] was “inactive” in each case. For the same molecule, the Potency result in assay [14], in [16], in assay [18] and in assay [19] was “inactive” in each case.
Turning to `O=[N+]([O-])c1ccc(Cl)c(Cl)c1`, the molecule was called inactive in [1], in assay [6], in assay [7], in [8], in [10] and in [12]. Besides, the outcome in assay [13] and in assay [17] was inactive. Besides, the Potency entry in assay [2], in [3], in assay [4], in assay [5], in [9] and in [11] was “inactive” in each case. Further, the Potency entry in [14], in assay [16], in assay [18] and in [19] was “inactive” each time.
Regarding `ClCCOCCCl`, the result in assay [1], in assay [6], in assay [7], in assay [8], in [10] and in [12] was inactive. In addition, the result in assay [13] and in assay [17] was inactive. In addition, the Potency result in [2], in assay [3], in assay [4], in [5], in assay [9] and in [11] was “inactive” throughout. Besides, the Potency entry in assay [16], in assay [18] and in [19] was “inactive” each time.
Regarding `Clc1cnc(Oc2ccc(Oc3ncc(Cl)cc3Cl)cc2)c(Cl)c1`, the call in [1], in assay [6], in assay [7], in [8], in assay [10] and in assay [12] was inactive. Besides, in assay [13], the result was inactive. For the same molecule, the Potency in assay [2] is 27.5 µM (active); in assay [5], “inactive and 34.7 µM (active)”. Also, the Potency entry in assay [3], in assay [4], in assay [11], in assay [16], in [18] and in assay [19] was “inactive” each time.
Regarding `C=CC#N`, the call in assay [1], in assay [6], in [7], in assay [8], in assay [10] and in assay [12] was inactive. In assay [13], the outcome was inactive. The Potency result in assay [2], in [3], in assay [4], in assay [5], in assay [11] and in [14] was “inactive” each time. For the same molecule, the Potency entry in [16], in assay [18] and in assay [19] was “inactive” throughout.
In the case of `O=C(O)COc1ccccc1`, the call in assay [1], in assay [6], in assay [7], in assay [8], in assay [10] and in assay [12] was inactive. In addition, the result in assay [13] was inactive. In addition, the Potency result in [3], in assay [4], in [5], in assay [9], in assay [11] and in assay [14] was “inactive” throughout. The Potency result in [15], in assay [16], in assay [18] and in [19] was “inactive” each time.
